# Measurements taken from PubChem BioAssay AID1159580 (chemical genetic matrix, 2015).
# The whole screen tested about 5,500 compounds, of which about 2,000 (36%) were called active. Another 18% or so got no clear call; they are omitted. The list shows a part of the results. Unmarked numbers belong to inactive results. Rule as the data show it: active = normalized growth mostly below about 0.91 (no sharp cut-off); inconclusive = no clear call, values can overlap the other calls; inactive = mostly above about 0.92.
# Experiment: chemical genetic growth profiling, strain panel (AID 1159580);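 also: tested at 20 µM; growth read once vehicle control cultures reached saturation at 30 °C; 1 = growth at the plate median or of vehicle wells; lower values mean less growth of the strain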
# Conditions: S. cerevisiae deletion strains, growth OD
smiles,measurement,setting,value
Oc1ccc2c3c1O[C@H]1c4oc5ccccc5c4C[C@@]4(O)C(C2)N(CC2CC2)CCC314 (stereo partly drawn),normalized growth,"locus YAL040C, strain CLN3, active compounds read low",1.01
same,normalized growth,"locus YCL061C, strain MRC1 (second series), active compounds read low",1
same,normalized growth,"locus YDR363W, strain ESC2, active compounds read low",0.994
same,normalized growth,"locus YER002W, strain NOP16, active compounds read low",0.988
same,normalized growth,"locus YJR075W, strain HOC1, active compounds read low",0.99
same,normalized growth,"locus YMR307W, strain GAS1, active compounds read low",0.988
same,normalized growth,"locus YNL175C, strain NOP13, active compounds read low",1.01
same,normalized growth,"locus YNL197C, strain WHI3, active compounds read low",1.01
same,normalized growth,"locus YNL224C, strain SQS1, active compounds read low",1
same,normalized growth,"locus YNL322C, strain KRE1, active compounds read low",0.993
same,normalized growth,"locus YOR083W, strain WHI5 (second series), active compounds read low",1.01
same,normalized growth,"locus YPL055C, strain LGE1, active compounds read low",0.975
O=S(=O)(Nc1cc(C(F)(F)F)ccc1F)c1cc(C(F)(F)F)ccc1Cl,normalized growth,"locus YAR019C, strain CDC15, active compounds read low",0.942
same,normalized growth,"locus YBL105C, strain PKC1, active compounds read low",0.947
same,normalized growth,"locus YBR135W, strain CKS1, active compounds read low",0.937
same,normalized growth,"locus YBR136W, strain MEC1, active compounds read low",0.943
same,normalized growth,"locus YBR160W, strain CDC28, active compounds read low",0.931
same,normalized growth,"locus YDL017W, strain CDC7, active compounds read low",0.944
same,normalized growth,"locus YDL028C, strain MPS1, active compounds read low",0.941
same,normalized growth,"locus YDL101C, strain DUN1, active compounds read low",0.969
same,normalized growth,"locus YDL108W, strain KIN28, active compounds read low",0.949
same,normalized growth,"locus YDL132W, strain cdc53, active compounds read low",0.945
same,normalized growth,"locus YDL214C, strain PRR2, active compounds read low",0.905
same,normalized growth,"locus YDR052C, strain DBF4, active compounds read low",0.957
same,normalized growth,"locus YDR054C, strain cdc34, active compounds read low",0.94
same,normalized growth,"locus YDR226W, strain ADK1, active compounds read low",0.95
same,normalized growth,"locus YDR477W, strain SNF1, active compounds read low",0.917
same,normalized growth,"locus YER123W, strain YCK3, active compounds read low",0.868
same,normalized growth,"locus YER133W, strain GLC7, active compounds read low",0.923
same,normalized growth,"locus YFL009W, strain cdc4, active compounds read low",0.939
same,normalized growth,"locus YFL029C, strain CAK1, active compounds read low",0.941
same,normalized growth,"locus YFR003C, strain YPI1, active compounds read low",0.946
same,normalized growth,"locus YFR019W, strain FAB1, active compounds read low",0.894
same,normalized growth,"locus YFR028C, strain CDC14, active compounds read low",0.939
same,normalized growth,"locus YGR040W, strain KSS1, active compounds read low",0.905
same,normalized growth,"locus YGR052W, strain FMP48, active compounds read low",0.831
same,normalized growth,"locus YGR092W, strain DBF2, active compounds read low",0.82
same,normalized growth,"locus YHR030C, strain SLT2, active compounds read low",0.644 (active)
same,normalized growth,"locus YHR079C, strain IRE1, active compounds read low",0.824
same,normalized growth,"locus YHR082C, strain KSP1, active compounds read low",0.771
same,normalized growth,"locus YHR205W, strain SCH9, active compounds read low",0.887
same,normalized growth,"locus YIL147C, strain SLN1, active compounds read low",0.95
same,normalized growth,"locus YJL095W, strain BCK1, active compounds read low",0.886
same,normalized growth,"locus YJL128C, strain PBS2, active compounds read low",0.911
same,normalized growth,"locus YJL157C, strain FAR1, active compounds read low",0.904
same,normalized growth,"locus YJR016C, strain ILV3, active compounds read low",0.941
same,normalized growth,"locus YJR066W, strain TOR1 (second series), active compounds read low",0.904
same,normalized growth,"locus YJR066W, strain TOR1, active compounds read low",0.82
same,normalized growth,"locus YKL048C, strain ELM1, active compounds read low",0.852
same,normalized growth,"locus YKL067W, strain YNK1, active compounds read low",0.905
same,normalized growth,"locus YKL101W, strain HSL1, active compounds read low",0.88
same,normalized growth,"locus YKL193C, strain SDS22, active compounds read low",0.938
same,normalized growth,"locus YKL203C, strain TOR2, active compounds read low",0.933
same,normalized growth,"locus YLR113W, strain HOG1, active compounds read low",0.715 (active)
same,normalized growth,"locus YLR133W, strain CKI1, active compounds read low",0.902
same,normalized growth,"locus YLR403W, strain SFP1, active compounds read low",0.902
same,normalized growth,"locus YML070W, strain DAK1, active compounds read low",0.864
same,normalized growth,"locus YMR001C, strain CDC5, active compounds read low",0.943
same,normalized growth,"locus YMR205C, strain PFK2 (second series), active compounds read low",0.925
same,normalized growth,"locus YMR277W, strain FCP1, active compounds read low",0.944
same,normalized growth,"locus YNL006W, strain LST8, active compounds read low",0.936
same,normalized growth,"locus YNL020C, strain ARK1, active compounds read low",0.882
same,normalized growth,"locus YNL161W, strain CBK1, active compounds read low",0.939
same,normalized growth,"locus YNL183C, strain NPR1, active compounds read low",0.808
same,normalized growth,"locus YNL207W, strain RIO2, active compounds read low",0.937
same,normalized growth,"locus YNL222W, strain SSU72, active compounds read low",0.938
same,normalized growth,"locus YNL307C, strain MCK1 (second series), active compounds read low",0.861
same,normalized growth,"locus YOL078W, strain AVO1, active compounds read low",0.935
same,normalized growth,"locus YOL136C, strain PFK27, active compounds read low",0.858
same,normalized growth,"locus YOR061W, strain CKA2, active compounds read low",0.908
same,normalized growth,"locus YOR119C, strain RIO1, active compounds read low",0.951
same,normalized growth,"locus YOR231W, strain MKK1, active compounds read low",0.817
same,normalized growth,"locus YOR329C, strain SCD5, active compounds read low",0.947
same,normalized growth,"locus YPL031C, strain PHO85, active compounds read low",0.881
same,normalized growth,"locus YPL153C, strain RAD53, active compounds read low",0.867
same,normalized growth,"locus YPL204W, strain HRR25, active compounds read low",0.876
same,normalized growth,"locus YPL209C, strain IPL1, active compounds read low",0.935
same,normalized growth,"locus YPL256C, strain CLN2, active compounds read low",0.694 (active)
same,normalized growth,"locus YPR025C, strain CCL1, active compounds read low",0.937
same,normalized growth,"locus YPR106W, strain ISR1, active compounds read low",0.929
same,normalized growth,"locus YPR111W, strain DBF20, active compounds read low",0.925
same,normalized growth,"strain NNK1, active compounds read low",0.934
same,normalized growth,"strain TSCII, active compounds read low",0.941
